Experimental findings from PubChem BioAssay AID1839 (Johns Hopkins Ion Channel Center, 2009) are described below.

The whole screen tested about 2,400 compounds, of which about 220 (9.2%) were called active. The full list was thinned out, with actives kept by preference. Values without a mark were called inactive.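 Rule for the calls: active = signal change above the mean of dofetilide-free buffer controls plus 3 SD, so a positive margin; inactive = the rest.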

A short description of the test: nonspecific flux effects in parental CHO-K1, confirmation, counter-screen for hERG block protection project, cell-based, CHO-K1 parental line, FluxOR thallium flux (AID 1839).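 Note: compounds applied alone with no dofetilide to cells lacking hERG.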 The settings on record: CHO-K1 parental cells, FluxOR thallium flux fluorescence; at 10 µM. A general note: A counterscreen serves to expose hits that act by an unwanted route or on another target.
Consider `COc1ccc(C(=O)NNC(=O)C(=O)Nc2ccc(C)cc2)cc1`, for which the signal change vs control minus 3*SD hit threshold (margin above threshold, higher = more increase) is -5.7%. Turning to `Cc1cccc(NC(=S)c2nc3ccccc3s2)c1`, the signal change vs control minus 3*SD hit threshold (margin above threshold, higher = more increase) is -28.6%. The same measure for `CCc1ccc(NC(=O)C(=O)NNC(=O)c2ccc(OC)cc2)cc1`: 21.6% (active); for `COCCn1c(=S)[nH]c2sc3c(c2c1=O)CCCC3`: -5.6%.

As to `Nc1ccc2c(c1)C(=O)C(=O)c1ccccc1-2`, the signal change vs control minus 3*SD hit threshold (margin above threshold, higher = more increase) is -22.4%. The same measure for `Cc1ccc(/C=C(\NC(=O)c2ccccc2)C(=O)N2CCCCC2)cc1`: -35.4%. Take `CC(/C=C1\SC(=S)N(NS(=O)(=O)c2ccccc2)C1=O)=C\c1ccccc1`: the signal change vs control minus 3*SD hit threshold (margin above threshold, higher = more increase) was -11.8%. Next, `Cc1cc(=O)oc2cc(OC(C(=O)O)c3ccccc3)ccc12` (centres undefined): -33.7%. As for `CCOC(=O)N1CCN(C(=O)COC(=O)c2cc(Cl)c(O)c(Cl)c2)CC1`, the signal change vs control minus 3*SD hit threshold (margin above threshold, higher = more increase) is -24.7%. With `S=c1[nH]nc(-c2ccc(Cl)cc2)n1Cc1ccccc1`, the signal change vs control minus 3*SD hit threshold (margin above threshold, higher = more increase) is -36.8%. The same measure for `COc1cccc2sc(Nc3nnc(-c4ccc(F)cc4)o3)nc12`: 13.1% (active); for `CCCCNC(=S)NNC(=O)c1ccc2c(c1)OCO2`: -29.2%; for `Cc1nn(-c2cccc(C(F)(F)F)c2)c(Cl)c1/C=N/Nc1cccc(C(=O)O)c1`: -28.4%.

In the case of `Cc1ccc(/C=C/C(=O)c2ccccc(=O)c2O)cc1C`, the signal change vs control minus 3*SD hit threshold (margin above threshold, higher = more increase) is -20.1%. In the case of `COc1ccc(C(=O)CC(=O)C(=O)Nc2ccccc2)cc1`, the signal change vs control minus 3*SD hit threshold (margin above threshold, higher = more increase) was -20.3%.

Take `Cc1ccc(S(=O)(=O)N(C)C)cc1NC(=S)NC(C)CCCC(C)C` (centres undefined): the signal change vs control minus 3*SD hit threshold (margin above threshold, higher = more increase) was -30.7%. The same measure for `CCc1nccn1S(=O)(=O)c1ccc2ccc(C)cc2c1`: -33.5%; for `S=c1nc(C2CCCCC2)n(-c2ccccc2)[nH]1`: -0.7%. As to `O=C1CC(N2CCN(c3ccccc3Cl)CC2)C(=O)N1c1ccc(F)cc1` (centres undefined), the signal change vs control minus 3*SD hit threshold (margin above threshold, higher = more increase) is -20.8%. Consider `O=C1OCCC1Sc1nc2ccccc2c(=O)n1Cc1ccc(F)cc1` (centres undefined), for which the signal change vs control minus 3*SD hit threshold (margin above threshold, higher = more increase) was -13.7%. As to `O=[N+]([O-])c1cccc(/C=C/c2nc(C=Nc3ccccc3)c(O)o2)c1`, the signal change vs control minus 3*SD hit threshold (margin above threshold, higher = more increase) is -34.1%. The same measure for `N#Cc1c(-c2ccco2)c2c([nH]c1=S)CCCC2`: -29.5%; for `FC(F)(F)c1cnc2c(c1)[nH]c(=S)n2-c1ccc(Cl)cc1`: -16.7%. Next, `CCCCCC/C(C)=C1/SC(=S)NC1=O`: 39.1% (active); `Clc1cccc(OCCCN2CCCC2)c1Cl`: -24.8%. For the compound `CCCN(CC1CC1)C(=S)Nc1ccccc1F`, the signal change vs control minus 3*SD hit threshold (margin above threshold, higher = more increase) is -25.8%. Take `CCOc1ccc(NC(=O)CSc2nc3nc(C)cc(C)n3n2)cc1`: the signal change vs control minus 3*SD hit threshold (margin above threshold, higher = more increase) is -31.5%. Take `CCOC(=O)c1sc2ncnc(NCC(c3cccs3)N(C)C)c2c1C` (centres undefined): the signal change vs control minus 3*SD hit threshold (margin above threshold, higher = more increase) was 3.3% (active). The same measure for `COc1ccc(C(=O)NC(=S)N(Cc2ccccc2)Cc2ccccc2)cc1`: 7.4% (active). Next, `Cc1cccc(/N=C/c2sc3ccccc3c2O)n1`: -19.2%; `Cc1c(C)c2ccc(OCC(=O)N[C@@H](Cc3ccccc3)C(=O)O)cc2oc1=O`: -15.2%; `N#CCCN(Cc1ccccc1)C(=S)NC(=O)c1ccccc1`: -30.7%. Next, `CCOC(=O)N1CCN(C(=O)CCn2c(=S)[nH]c3ccsc3c2=O)CC1`: -14.4%; `CCn1c(=S)[nH]c2c(c1=O)C(C)(C)Cc1ccccc1-2`: -6.7%; `Cc1ccc2nsnc2c1S(=O)(=O)Nc1cccc2nsnc12`: -18.7%. In the case of `COc1cccc(C(=O)NNC(=O)C(=O)Nc2ccc(OC)cc2OC)c1`, the signal change vs control minus 3*SD hit threshold (margin above threshold, higher = more increase) was -6.2%.

On to `CC1=CN2C(=N)/C(=C/c3ccc(Sc4ccc(Cl)cc4)o3)C(=O)N=C2S1`, for which the signal change vs control minus 3*SD hit threshold (margin above threshold, higher = more increase) is -23.1%. For `Cc1ccc(N=Nc2ccc(O)c3ncccc23)cc1`, the signal change vs control minus 3*SD hit threshold (margin above threshold, higher = more increase) is -33.4%.

As for `CC(=O)Nc1ccc(S(=O)(=O)NC2(C(F)(F)F)C(=O)Nc3c2c(=O)[nH]c(=O)n3C)cc1` (centres undefined), the signal change vs control minus 3*SD hit threshold (margin above threshold, higher = more increase) was -24.3%. The same measure for `CCOc1ccc(S(=O)(=O)Nc2nc3ccccc3nc2-n2ccc(=NC(=O)c3cccs3)cc2)cc1`: -31.9%; for `CC(=O)CSc1ncnc2sc3c(c12)CCC(C)C3` (centres undefined): 49% (active). Next, `CC(C)(C)NC(=O)C(=O)NNC(=O)COc1ccc(Br)cc1`: 6.9% (active). On to `CC(NC(=O)c1ccc(F)cc1)c1ccc2c(c1)CCCC2` (centres undefined), for which the signal change vs control minus 3*SD hit threshold (margin above threshold, higher = more increase) was -12.8%. `O=C(c1c(O)c2ccccc2oc1=O)C1CCCCC1`: the signal change vs control minus 3*SD hit threshold (margin above threshold, higher = more increase) is -22%.

As to `CCCN1C(=O)/C(=C/c2ccc(C)s2)NC1=S`, the signal change vs control minus 3*SD hit threshold (margin above threshold, higher = more increase) is 33.6% (active).

`Cc1cccc(NC(=O)C(=O)NNC(=O)c2ccc(C(C)(C)C)cc2)c1`: the signal change vs control minus 3*SD hit threshold (margin above threshold, higher = more increase) was 44.5% (active). Turning to `CN(c1ccccc1)S(=O)(=O)c1ccc(Cl)c(C(=O)Nc2nn[nH]n2)c1`, the signal change vs control minus 3*SD hit threshold (margin above threshold, higher = more increase) was -24.2%. Turning to `COc1ccc(C(=O)CC(=O)C(=O)Nc2ccc(Cl)cc2)cc1`, the signal change vs control minus 3*SD hit threshold (margin above threshold, higher = more increase) was -16.3%. Next, `Cc1csc(NC(=S)NC(=O)c2ccccc2)n1`: -14.7%; `CCCCn1c(-c2csc(C(C)C)c2)n[nH]c1=S`: -20.9%. On to `CCCCCOCC1CC(C/C(C)=N/Nc2nc(-c3ccccc3)cs2)C(=O)O1` (centres undefined), for which the signal change vs control minus 3*SD hit threshold (margin above threshold, higher = more increase) was -31.7%. Next, `O=c1c2cc(Cl)ccc2[nH]c(=S)n1Cc1cccs1`: -21.6%; `O=C(/C=C/c1ccccc1)CC(=O)c1ccccc1O`: -29.3%; `CCC1(c2ccc(Cl)cc2)NC(=S)N(c2ccccc2)N1` (centres undefined): 40.1% (active). Turning to `S=c1[nH]c(-c2ccccc2)cn1/N=C/c1cccc2ccccc12`, the signal change vs control minus 3*SD hit threshold (margin above threshold, higher = more increase) was -17.6%. The same measure for `O=C(NC(=S)Nc1nc2ccc(F)cc2s1)c1ccco1`: 47% (active); for `Cc1nn(-c2ccc(Cl)cc2)c2sc(C(=O)c3c(N)n(C)c(=O)n(C)c3=O)cc12`: -34.5%. Next, `Cc1nnc(NC(=O)C2CCCN(S(=O)(=O)c3ccccc3C(F)(F)F)C2)s1` (centres undefined): -12.2%; `Cc1ccc(Cn2nnc3c(=O)n(CC(=O)N4CCCc5ccccc54)cnc32)cc1`: -24.6%. Next, `COc1ccc(C(=O)NC(=S)N2CCC(C)CC2)cc1`: -29%; `C=CCn1c(=S)[nH]c2scc(-c3ccc(C)o3)c2c1=O`: 27.1% (active). For `O=C1NCCN1Cc1ccccc1F`, the signal change vs control minus 3*SD hit threshold (margin above threshold, higher = more increase) was -30.6%.

Consider `Cc1c(Cl)cccc1NC(=S)N=Nc1c(O)n(CN2CCOCC2)c2ccccc12`, for which the signal change vs control minus 3*SD hit threshold (margin above threshold, higher = more increase) is -31.2%. As to `CCc1ccc(C(C)NC(=O)c2ccc(F)cc2)cc1` (centres undefined), the signal change vs control minus 3*SD hit threshold (margin above threshold, higher = more increase) was -6.8%. Next, `CC(C)N(Cc1ccccc1)C(=S)NC(=O)C1(C)CC1(Cl)Cl` (centres undefined): -9.7%. Next, `CCc1nc2sc3c(c2c(=S)[nH]1)CC(C)(C)OC3`: -18.6%; `O=C(COc1ccc2c3c(c(=O)oc2c1)CCC3)N[C@@H](Cc1ccccc1)C(=O)O`: -5.5%. `O=C(Nc1nc(-c2ccccc2)c(-c2ccccc2)o1)c1ccc(F)cc1`: the signal change vs control minus 3*SD hit threshold (margin above threshold, higher = more increase) is -18.6%. The same measure for `COc1cccc(C(=O)NNC(=O)C(=O)Nc2cccc(Cl)c2C)c1`: -6.7%; for `CC(C)CN1C(=O)/C(=C/c2ccco2)NC1=S`: -30.9%.

Turning to `O=C(NC(=S)NCc1ccc(-c2nc3ccccc3s2)cc1)c1ccco1`, the signal change vs control minus 3*SD hit threshold (margin above threshold, higher = more increase) is -21.2%. Next, `O=c1c2ccccc2nc(-c2ccccc2)n1O`: -24.1%; `C/C(CC(=O)Nc1ccccn1)=N\NC(=O)C(=O)Nc1cccc(Cl)c1C`: -14.9%. Next, `O=S(=O)(NC(=S)NC1CCCCC1)c1ccc(Br)cc1`: -9.7%; `O=Cc1cc(-c2ccccc2)[nH]c1-c1ccccc1`: -28.6%. Next, `CCOc1ccc(NC(=S)NS(=O)(=O)c2cc(Br)ccc2OCC)cc1`: -3.6%; `COc1ccc(-c2csc(NC(=S)NC(=O)c3ccco3)n2)cc1Br`: -15.8%; `COc1cc(OC)cc(-c2nc3ccccc3c(=O)n2OC(=O)c2ccc(Br)cc2)c1`: -34.9%. Turning to `Cc1c(C#N)c(O)[nH]c(=O)c1N=Nc1ccc(Br)cc1C(=O)O`, the signal change vs control minus 3*SD hit threshold (margin above threshold, higher = more increase) was -28.4%.

Consider `COc1cccc(/C=N/n2c(SC)nnc2-c2ccccc2)c1O`, for which the signal change vs control minus 3*SD hit threshold (margin above threshold, higher = more increase) is -24.3%. Next, `COc1ccc(OC)c(NC(=O)C(=S)NC2CCCCC2)c1`: -22.8%; `CCOC(=O)c1c(NC(=S)NC)sc2c1CC(C)(C)SC2`: 22.5% (active); `CCc1ccc(/C=N/NC(=O)c2nnn(-c3nonc3N)c2C(C)C)cc1`: -35%. As to `COc1ccc(S(=O)(=O)Nc2ccc(Cl)cn2)c(C)c1C`, the signal change vs control minus 3*SD hit threshold (margin above threshold, higher = more increase) is -32.2%. Next, `Cc1c(-c2ccccc2)sc2nc[nH]c(=S)c12`: 6.1% (active); `C[n+]1ccccc1/C=C/c1c(F)cccc1F`: -21.1%; `CSc1nc(=S)cc(C)[nH]1`: -16.8%.

In the case of `O=C(NC(=S)Nc1nc(-c2ccc(Br)cc2)cs1)c1ccco1`, the signal change vs control minus 3*SD hit threshold (margin above threshold, higher = more increase) was -20.8%.

Turning to `CCOC(=O)c1ccc(Oc2cc(C)nc(SC)n2)cc1`, the signal change vs control minus 3*SD hit threshold (margin above threshold, higher = more increase) was -8.1%. In the case of `C#CCN1C(=O)S/C(=C\c2ccc(-c3ccc(C(=O)O)cc3C)o2)C1=O`, the signal change vs control minus 3*SD hit threshold (margin above threshold, higher = more increase) was -26.1%.

On to `O=C(NC(=S)N1CCc2ccccc21)c1ccccc1`, for which the signal change vs control minus 3*SD hit threshold (margin above threshold, higher = more increase) is -2.8%.

Turning to `CCOC(=O)C1=C(O)c2ccccc2C(=O)/C1=C\c1ccc(CC)cc1`, the signal change vs control minus 3*SD hit threshold (margin above threshold, higher = more increase) is -14.9%. Regarding `CCCN(CCC)C(=S)NC(=O)c1ccc(-c2ccccc2)cc1`, the signal change vs control minus 3*SD hit threshold (margin above threshold, higher = more increase) was 18.5% (active). Next, `O=C(O)Cc1cc(I)c(Oc2ccc(O)c(I)c2)c(I)c1`: 7.3% (active); `COc1ccc(NC(=S)NC(=O)c2csnn2)cc1`: 9.6% (active); `COc1ccc(CCNS(=O)(=O)c2csc(C(N)=O)c2)cc1OC`: -34.6%. In the case of `O=C(CSc1nc2cc(Cl)ccc2s1)c1cc2ccccc2o1`, the signal change vs control minus 3*SD hit threshold (margin above threshold, higher = more increase) was -23%. The same measure for `CCCn1c(SC(C)C(=O)N2CCOCC2)nc2ccc(Br)cc2c1=O` (centres undefined): -28.1%; for `CCCCn1c(=S)[nH]c2ccccc2c1=O`: -18.2%.

`O=C(NC(=S)N1CCCCCC1)c1ccc(Cl)cc1Cl`: the signal change vs control minus 3*SD hit threshold (margin above threshold, higher = more increase) is -16.7%.

As to `COc1ccccc1NC(=S)NC(=O)c1ccc(-c2ccc(Cl)cc2)o1`, the signal change vs control minus 3*SD hit threshold (margin above threshold, higher = more increase) is -22.6%. `S=c1nc(COc2ccccc2)[nH]c2ccccc12`: the signal change vs control minus 3*SD hit threshold (margin above threshold, higher = more increase) is 59.3% (active). In the case of `Cc1ccc(NC(=O)CN2C(=O)S/C(=C\c3ccc(-c4cccc(C(=O)O)c4C)o3)C2=O)cc1`, the signal change vs control minus 3*SD hit threshold (margin above threshold, higher = more increase) is -30.6%. Consider `O=S(=O)(Nc1nc(-c2sccc2Cl)cs1)c1cc(Cl)ccc1Cl`, for which the signal change vs control minus 3*SD hit threshold (margin above threshold, higher = more increase) was 15.7% (active).
